Results published in PubChem BioAssay (NCI).
The panel holds about 79,000 compounds, 15% with a hit somewhere; the sample as a whole holds those more often. Calls of active or inactive are those of the source. No stated cut-off is given here; in the data, active means growth inhibition above about 70%; inactive means the rest.

Tests used:
[1] = NCI Yeast Anticancer Drug Screen. Data for the rad50 strain (AID 155);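 further: 0% = growth of vehicle-only cultures of the same strain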; details: S. cerevisiae rad50 strain growth inhibition; at 50.0 µM; stronger effect = higher value
Procedure, shortened: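 Inhibition values express reduced yeast growth in compound-treated cultures relative to vehicle-treated controls.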

[2] = NCI Yeast Anticancer Drug Screen. Data for the mec2-1 strain (AID 157); details: S. cerevisiae mec2-1 strain, at 50.0 µM, stronger effect = higher value
Procedure, shortened: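 Strain: mec2-1 (DNA repair/cell cycle alteration). Compound exposure, then growth measured; inhibition expressed relative to vehicle.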

[3] = NCI Yeast Anticancer Drug Screen. Data for the sgs1 mgt1 strain (AID 161);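 further: 0% = growth of cultures given vehicle only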; details: S. cerevisiae sgs1 mgt1 strain, at 50.0 µM, stronger effect = higher value
Procedure, shortened: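 Mutant yeast exposed to compound; growth scored against vehicle-only wells.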

[4] = NCI Yeast Anticancer Drug Screen. Data for the cln2 rad14 strain (AID 165);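 further: 0% = growth equal to vehicle treated cultures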; details: S. cerevisiae cln2 rad14 strain, at 50.0 µM, stronger effect = higher value
Procedure, shortened: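 Compounds are applied to the cln2 rad14 yeast strain, and growth is then compared with that of vehicle-treated cultures to give inhibition.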

[5] = NCI Yeast Anticancer Drug Screen. Data for the bub3 strain (AID 167); details: S. cerevisiae bub3 mutant strain, at 50.0 µM, stronger effect = higher value
Procedure, shortened: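 Steps: expose the mutant yeast strain to compound; grow alongside vehicle-treated cultures; measure growth; express inhibition against the vehicle cultures.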

[6] = NCI Yeast Anticancer Drug Screen. Data for the mlh1 rad18 strain (AID 175); details: S. cerevisiae mlh1 rad18 strain growth inhibition; at 50.0 µM; stronger effect = higher value
Procedure, shortened: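 Read-out is yeast growth inhibition, calculated against vehicle-only controls. The compound was applied to a strain engineered with DNA damage repair alterations.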

Measured: growth inhibition

CCn1c(C)cc(=NC(=O)c2ccccc2O)n1-c1ccccc1
inactive: [1] 4.45% | [2] 9.8% | [3] 25.6% | [4] 11.5% | [5] 21% | [6] 16.7%

COc1ccc(C2=Nc3cccc4c3N(CCC4)C2c2ccc(OC)cc2)cc1 (stereo unspecified)
inactive: [1] 0.45% | [2] 2.45% | [3] 3% | [4] 7.6% | [5] -2.95% | [6] 4.8%

COC(=O)C(=O)[C@@H](O)[C@H](O)[C@@H](O)CO
inactive: [1] 29.8% | [2] 23.7% | [3] 25% | [4] 13.1% | [5] 25.7% | [6] 23.6%

CCCCCC(Cl)(CC)CCCCC
inactive: [1] -23.4% | [2] -0.6% | [3] -16.6% | [4] -39.7% | [5] 1.45% | [6] -8.85%

CCCNc1ncnc2c1ncn2C
inactive: [1] 10.6% | [2] -15% | [3] -3.55% | [4] 7.65% | [5] 7.45% | [6] -4.65%

O=C(O)CCCc1ccc2c(c1)CC1(C2)Cc2cc3c(cc2C1)CCCC3
inactive: [1] -11.7% | [2] -32.4% | [3] -16.9% | [4] 24.2% | [5] 18.4% | [6] 7.4%

CC(NNC(=S)N1CCC(c2ccccc2)CC1)c1ccc2ccccc2n1 (stereo unspecified)
inactive: [1] -48.9% | [2] 9.25% | [3] 29.9% | [4] 11.5% | [5] -2% | [6] 26.9%

O=[N+]([O-])c1ccc(CN2CCC(C(=S)Nc3ccccc3)=C2c2ccccc2)cc1
inactive: [1] 9.6% | [2] 0.3% | [3] 8.8% | [4] 9.05% | [5] -1.2% | [6] 12.4%

CC(=O)NC1=C(C)C(=O)c2c(nc3n2CCC3OC(=O)c2ccccc2)C1=N (stereo unspecified)
inactive: [1] 15% | [2] -8.3% | [3] 22% | [4] 6% | [5] 26.9% | [6] -34%

N#CSCc1cc(Cl)c(CSC#N)c(Cl)c1Cl
inactive: [1] -6.95% | [2] 22.2% | [3] -3% | [4] 16.6% | [5] 13.2% | [6] 31.4%

CN(C)[C@@H]1C(=O)C(C(=O)NCNC2CC(C)(C)N(O)C(C)(C)C2)=C(O)C2(O)C(=O)C3=C(O)c4c(O)cccc4[C@@](C)(O)C3CC12 (stereo partly specified)
inactive: [1] -1.2% | [2] 30.6% | [3] 2.55% | [4] -37% | [5] -22.1% | [6] 24.6%

Cc1cccc(C)c1NC(=O)C(=O)CC(=O)/C=C/c1ccccc1
inactive: [1] -14.5% | [2] -20.2% | [3] -30.6% | [4] 3.05% | [5] -23.1% | [6] -28.7%

CCCCCCCCCCCC[N+](C)(C)Cc1cc(=O)c(O)co1
active: [1] 71.7% | [3] 74.1% | [4] 78.8%
inactive: [2] 43.6% | [5] 65% | [6] 27.2%

CC(=O)N(C)c1cccc2ccccc12
inactive: [1] 17.9% | [2] -1.35% | [3] 9.85% | [4] -4.65% | [5] 6.75% | [6] 5.2%

Clc1ccc(Cl)c(Nc2ccnc(SCc3ccccc3)n2)c1
inactive: [1] 42.1% | [2] 25.9% | [3] -27.5% | [4] 14.4% | [5] -7% | [6] 24.9%

CN(C)c1ccc(N=Nc2cccc3ccoc23)cc1
inactive: [1] 11.6% | [2] -23.6% | [3] 9.9% | [4] -28.3% | [5] 14.9% | [6] 14%

O=C1C(O)C(c2ccccc2)c2ccccc2N1c1ccccc1 (stereo unspecified)
inactive: [1] 2.2% | [2] 5.35% | [3] 1.8% | [4] -5.9% | [5] -9.75% | [6] 15.1%

NC[C@H]1Nc2ccccc2[C@@H](O)C1O (stereo partly specified)
inactive: [1] 14.6% | [2] 6.95% | [3] 0.4% | [4] 8.9% | [5] 12.6% | [6] -12.1%

Oc1ccc(N=Cc2ccc3ccccc3n2)cc1
inactive: [1] 36% | [2] 1.55% | [3] 19.1% | [4] 10.3% | [5] -19.8% | [6] 4.2%

Cn1c(=O)c2cc(O)cnc2n(C)c1=O
inactive: [1] 4.8% | [2] -5.8% | [3] 0.3% | [4] -14.7% | [5] -7.35% | [6] -3%

CCCCCC/C=C1\CCC(CN(C)C)C1=O (stereo unspecified)
active: [1] 79.4% | [2] 93.2% | [3] 91.1% | [4] 89.8% | [5] 90.7% | [6] 91.4%

O=C(NCCNCCO)N/N=C/c1ccccc1
inactive: [1] -0.2% | [2] -34.4% | [3] -15.9% | [4] -7.75% | [5] -39% | [6] -0.65%

COc1cc(Nc2cc(Cl)cc(Cl)c2)nc(N)n1
active: [1] 76.4% | [2] 81% | [6] 89.6%
inactive: [3] 6.5% | [4] 7.9% | [5] 9.35%

CN(C)CCN(C=O)CCN(C)C
inactive: [1] 9.85% | [2] 3.95% | [3] 4.5% | [4] -9.1% | [5] 0.6% | [6] -0.2%

COc1ccc(CN2CCCN(Cc3ccc(OC)cc3OC)C2c2cccc(OC)c2O)c(OC)c1
inactive: [1] 20.6% | [2] 16.6% | [3] 12.6% | [4] 16% | [5] -6.5% | [6] 6.5%

CCOC(=O)NC(=O)c1cn(CCCCCCOC(=O)NCCCCCCNC(=O)OCCCCCCn2cc(C(=O)NC(=O)OCC)c(=O)[nH]c2=O)c(=O)[nH]c1=O
inactive: [1] 32% | [2] 14.6% | [3] 27.8% | [4] 28.8% | [5] 13.4% | [6] 28.4%

O=c1cc(Nc2ccccc2)c2ccccc2[nH]1
inactive: [1] -3.3% | [2] -20.1% | [3] 7.3% | [4] 12.6% | [5] -15.3% | [6] 23.3%

Nc1ccccc1OCOCOc1ccccc1N
inactive: [1] -11.7% | [2] -17.8% | [3] -7% | [4] -11.4% | [5] -6.3% | [6] -10.3%

C=C1C(=O)OC2CCC(O)C12 (stereo unspecified)
inactive: [1] 6.95% | [2] 5.15% | [3] 1.2% | [4] -30.6% | [5] -1.2% | [6] 11.7%

CCCN1CN(C(C(=O)N[C@@H]2C(=O)N3C(C(=O)O)=C(C)CSC23)c2ccc(O)cc2)CSC1=S (stereo partly specified)
inactive: [1] 11.8% | [2] 7.15% | [3] 10.2% | [4] -25.8% | [5] -23.6% | [6] 34.4%

CC1(C)N=C(N)NC(Nc2ccccc2)=N1
inactive: [1] -0.2% | [2] -6.5% | [3] -27.6% | [4] -26.9% | [5] -10.8% | [6] -0.05%

O=[N+]([O-])/C(Cl)=C(\NCCO)C(Cl)=C(Cl)Cl
inactive: [1] 15.6% | [2] 19% | [3] 38% | [4] 17.1% | [5] 23.9% | [6] -2.3%

CCCCCCCCCCCCCCCCC/C(CC)=N/Nc1ccc([N+](=O)[O-])cc1[N+](=O)[O-]
inactive: [1] -16.9% | [2] 3.9% | [3] -24.6% | [4] -38.8% | [5] -3.2% | [6] -9.1%

CC(=O)Oc1cccc(C)c1
inactive: [1] -20.6% | [2] -4.75% | [3] -18.8% | [4] -28.4% | [5] -13.2% | [6] -5.65%

CCOC(=O)c1ccc(C)cc1F
inactive: [1] -1.85% | [2] 2.3% | [3] 0.2% | [4] -38.6% | [5] -7.8% | [6] 7.65%

C/C(=N/NC(N)=S)c1ccc2ccccc2c1
inactive: [1] 17.4% | [2] 17.1% | [3] 43.8% | [4] 17.2% | [5] 28.9% | [6] 29.4%

C=C(c1ccccc1)c1cccc2ccccc12
inactive: [1] -2.45% | [2] 3.45% | [3] -4.9% | [4] 19.9% | [5] -11.7% | [6] 6.55%

N#CC1(Nc2ccc(Cl)cc2)CCCC1
inactive: [1] 5.6% | [2] 2.4% | [3] -6.5% | [4] -15.6% | [5] 13.8% | [6] 3.1%

O=COCCCCCc1ccccc1
inactive: [1] -10.6% | [2] -5.05% | [3] -2.55% | [4] 8.6% | [5] -6.45% | [6] -11%

CC(=O)N=c1ccc2nc(N)nn(O)c-2c1
inactive: [1] 9.5% | [2] 0.05% | [3] -10.4% | [4] -4.95% | [5] -33.6% | [6] -26.6%

Cc1ccccc1-c1nnc(-c2ccc3ccccc3c2)o1
inactive: [1] 7.3% | [2] -4.25% | [3] -4.65% | [4] -36.5% | [5] 1.05% | [6] -1.05%
